# Source: PubChem BioAssay (EPA / NIEHS)
# Inconclusive results are not listed. Active and inactive are the calls of the source. Rule for the calls, unless noted: active = hit-call score of the fitted dose curve at least 0.9, where 1 is the maximum; inconclusive = response in the unintended direction; inactive = score below 0.9.
# Columns and labels:
# TTR (gene 7276) = test: CCTE_GLTED_hTTR_0.5uM: CCTE's human Transthyretin (hTTR) Inhibition Assay, with 0.5uM TTR, Great Lakes Toxicology and Ecology Division (GLTED) Lab (AID 2284320; active = hit-call score of the fitted dose curve at least 0.9, where 1 is the maximum; inactive = score below 0.9)
# Outline: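 Probe (ANSA) displacement from 0.5 uM human transthyretin was followed by fluorescence (ex 380, em 475) after a 2 h incubation with chemical. Activity was scored as signal loss and fitted positively relative to DMSO.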
# SERPINA7 (gene 6906) = test: CCTE_GLTED_hTBG: CCTE's human Thyroxine-binding Globulin (TBG) Inhibition Assay, Great Lakes Toxicology and Ecology Division (GLTED) Lab (AID 2284343);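 note: active chemicals lower fluorescence versus DMSO baseline by displacing probe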
# Outline: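 Fluorescence (ex 380/em 475) reports ANSA displaced from human TBG after a 2 h incubation with test chemical, without cells. Loss of signal indicates displacement, with DMSO serving as baseline.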
# [1] = CCTE_Deisenroth_5AR_NBTE_donor: CCTE's 5alpha-reductase NanoBRET Target Engagement Assay […], Deisenroth Lab (AID 2284319; active = hit-call score of the fitted dose curve at least 0.9, where 1 is the maximum; inactive = score below 0.9); conditions: actives raise or lower the signal
# Outline: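 HEK293T cells were reverse transfected with an SRD5A2-NanoLuc vector for 20 h, exposed to test chemical (8 points, 10 nM - 29.9 uM) for 3 h, then testosterone tracer for 2 h more. Donor luminescence (460 nm) was read; bidirectional fit versus DMSO.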
# [2] = CCTE_Deisenroth_5AR_NBTE_acceptor: CCTE's 5alpha-reductase NanoBRET Target Engagement Assay - Autofluorescence Screen, Deisenroth Lab (AID 2284321; active = hit-call score of the fitted dose curve at least 0.9, where 1 is the maximum; inactive = score below 0.9;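 note: compound fluorescence in the acceptor channel under 460 nm excitation flags autofluorescence artifacts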); conditions: actives raise or lower the signal
# Outline: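 Autofluorescence check: ToxCast chemicals, nominal 100 uM, excitation 460 nm, n=3 runs. Acceptor fluorescence endpoint, bidirectional fit relative to DMSO. Parent assay in HEK293T, 5 h post-dose.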
# SRD5A2 (gene 6716) = test: CCTE_Deisenroth_5AR_NBTE_ratio: CCTE's 5alpha-reductase NanoBRET Target Engagement Assay - Ratio, Deisenroth Lab (AID 2284322; active = hit-call score of the fitted dose curve at least 0.9, where 1 is the maximum; inactive = score below 0.9); conditions: actives raise or lower the signal
# Outline: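 SRD5A2-NanoLuc HEK293T; cmpd 10 nM-29.9 uM, 3 h preinc + testosterone tracer 2 h; NanoBRET ratio 650/460; bidirectional fit vs DMSO.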
# IYD (gene 389434) = test: CCTE_GLTED_hIYD: CCTE's human Iodotyrosine Deiodinase (xIYD) Inhibition Assay, Great Lakes Toxicology and Ecology Division (GLTED) Lab (AID 2284317);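 note: cell-free human IYD enzyme made in baculovirus insect cells; iodide freed from monoiodotyrosine measured by cerium arsenite color change at 420 nm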
# Outline: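 Cell-free; baculovirus/insect-cell hIYD + MIT substrate + chemical, 3 h. Dowex column cleanup, then Ce4+/As3+ Sandell-Kolthoff read at A420 nm. Triplicate plates; normalized to 3-nitro-L-tyrosine (positive) and DMSO/NaOH (solvent).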
# [3] = CCTE_Padilla_ZF_Score.Craniofacial: CCTE's 144 Hour Post-fertilization zebrafish Assay Score for Craniofacial Malformation, Padilla Lab (AID 2284405; active = hit-call score of the fitted dose curve at least 0.9, where 1 is the maximum; inactive = score below 0.9)
# Outline: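 Craniofacial defects were scored at 6 dpf by two blinded observers using stereomicroscopy. Exposure of wild-type embryos began at 6–8 hpf in sealed wells of 10% Hanks' solution at 26C, with chemical removed by rinsing at 5 dpf.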
# [4] = CCTE_Padilla_ZF_Score.Edema: CCTE's 144 Hour Post-fertilization zebrafish Assay Score for Edema Malformation, Padilla Lab (AID 2284406; active = hit-call score of the fitted dose curve at least 0.9, where 1 is the maximum; inactive = score below 0.9)
# Outline: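 Edema scored at 6 dpf by two blinded observers under a stereo microscope, in single outbred wild-type larvae exposed from 6-8 hpf in sealed wells (Hanks', 26C, 14:10 h light) and chemical-free after a 5 dpf rinse.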
# [5] = CCTE_Padilla_ZF_Score.Spine: CCTE's 144 Hour Post-fertilization zebrafish Assay Score for Spine Malformation, Padilla Lab (AID 2284407; active = hit-call score of the fitted dose curve at least 0.9, where 1 is the maximum; inactive = score below 0.9)
# Outline: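 Spine malformation scored at 6 dpf by two independent blinded observers under stereomicroscope, after static sealed exposure from 6–8 hpf at 26C in Hanks' solution with rinse on 5 dpf. Positive-direction fit against DMSO control.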
# [6] = CCTE_Padilla_ZF_Score.Swim_bladder: CCTE's 144 Hour Post-fertilization zebrafish Assay Score for Swim Bladder Malformation, Padilla Lab (AID 2284408; active = hit-call score of the fitted dose curve at least 0.9, where 1 is the maximum; inactive = score below 0.9)
# Outline: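 Swim bladder inflation scored at 6 dpf by two blinded observers under a stereo microscope. Exposure ran from 6–8 hpf in sealed wells of 10% Hanks' at 26C, with rinsing at 5 dpf; DMSO served as baseline.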
# [7] = CCTE_Padilla_ZF_Score.Position: CCTE's 144 Hour Post-fertilization zebrafish Assay Score for Position, Padilla Lab (AID 2284409; active = hit-call score of the fitted dose curve at least 0.9, where 1 is the maximum; inactive = score below 0.9)
# Outline: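 Wild-type zebrafish embryos (with chorions) exposed singly from 6–8 hpf in sealed wells of Hanks' solution at 26C, rinsed at 5 dpf. At 6 dpf, blinded assessors scored abnormal water-column position by brightfield stereomicroscopy, relative to DMSO.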
# [8] = TAMU_PeakParms_SingleDonor1434_Asystole: Texas A&M University (TAMU) 1.5-hr Human Induced Pluripotent Stem Cell (iPSC)-derived Cardiomyocytes Calcium (Ca+2) Flux Assay for Cardiotoxicity: Asystole (quiescence of beating) (AID 2284328)
# Outline: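 Average Ca2+-flux peak frequency (beats/s) was recorded in single-donor iPSC-derived cardiomyocytes after 90 min exposure (0.2–100 uM final, 0.5% DMSO). Asystole POD set as EC95 against DMSO, no preprocessing.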
# [9] = CCTE_Mundy_HCI_iCellGluta_NOG_NeuriteLength: CCTE's Neurite Outgrowth Assay in iCellGluta cells for Neurite Length, Mundy Lab (AID 2284318)
# Outline: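 Automated high-content imaging of betaIII-tubulin (Alexa Fluor-488) and Hoechst-stained cells gave neurite length, normalized to the DMSO baseline.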
# [10] = IUF_NPC1_cytotoxicity_72hr: Cytotoxicity Assessment at 72 hours in the Leibniz Research Institute for Environmental Medicine (IUF) Neural Progenitor Cell Proliferation Assay (NPC1) (AID 2284332);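 note: rising LDH signal means more cytotoxicity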
# Outline: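 LDH in supernatant, resazurin→resorufin fluorescence (RFU), 72 h exposure, no re-dosing. Cells: primary hNPC spheres, one per well, EGF+FGF medium, 37C/5% CO2, pH 7.2-7.6. Fit: positive direction vs baseline and dynamic range.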
# [11] = CCTE_Mundy_HCI_iCellGluta_NOG_NeuronCount: CCTE's Neurite Outgrowth Assay in iCellGluta cells for Neuron Count, Mundy Lab (AID 2284340);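 note: cells fixed about 48 h after compound addition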
# Outline: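 Neuron count read by automated high-content imaging of Hoechst 33342 and betaIII-tubulin/Alexa Fluor-488 labelling in human iPSC glutamatergic neurons. Activity fitted relative to DMSO.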
# [12] = CCTE_Mundy_HCI_iCellGluta_NOG_NeuriteCount: CCTE's Neurite Outgrowth Assay in iCellGluta cells for Neurite Count, Mundy Lab (AID 2284342);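 note: chemical exposure about 48 hours starting 2 hours after plating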
smiles,measurement,setting,value
N[C@@H](Cc1cc(I)c(Oc2cc(I)c(O)c(I)c2)c(I)c1)C(=O)O,AC50,TTR (gene 7276),0.205 µM (active)
same,AC50,SERPINA7 (gene 6906),0.0273 µM (active)
O=C(c1ccccc1)C(O)c1ccccc1 (configuration not stated),AC50,SERPINA7 (gene 6906),15.9 µM (active)
[O-]n1ccccc1=S.[O-]n1ccccc1=S.[Zn+2],outcome,[1],inactive
same,outcome,[2],inactive
same,outcome,SRD5A2 (gene 6716),inactive
O=C(CC(=O)c1ccccc1)c1ccccc1,AC50,SERPINA7 (gene 6906),8.66 µM (active)
O=[N+]([O-])c1ccc(O)cc1C(F)(F)F,outcome,[1],inactive
same,outcome,[2],inactive
same,AC50,SRD5A2 (gene 6716),50 µM (active)
same,AC50,SERPINA7 (gene 6906),28.2 µM (active)
CCCCCCCCc1ccc(S(=O)(=O)O)cc1,AC50,IYD (gene 389434),100 µM (active)
COc1ccccc1N=Nc1c(S(=O)(=O)O)cc2cc(S(=O)(=O)O)cc(NC(C)=O)c2c1O,AC50,IYD (gene 389434),94.8 µM (active)
O=CCc1ccccc1,AC50,SERPINA7 (gene 6906),14.2 µM (active)
Nc1ccc2cc(S(=O)(=O)O)cc(O)c2c1N=Nc1ccccc1C(F)(F)F,AC50,IYD (gene 389434),100 µM (active)
Clc1ccc(C(c2ccccc2Cl)C(Cl)Cl)cc1 (configuration not stated),outcome,[1],inactive
same,outcome,[2],inactive
same,outcome,SRD5A2 (gene 6716),inactive
same,AC50,SERPINA7 (gene 6906),1.79 µM (active)
CC(C)CCCCCCCCCCCCCCC(=O)O,AC50,IYD (gene 389434),40.8 µM (active)
same,AC50,SERPINA7 (gene 6906),5.3 µM (active)
FC(F)(F)COCC(F)(F)F,outcome,[3],inactive
same,outcome,[4],inactive
same,outcome,[5],inactive
same,outcome,[6],inactive
same,outcome,[7],inactive
Oc1ccc2cc(SSc3ccc4cc(O)ccc4c3)ccc2c1,AC50,IYD (gene 389434),56.9 µM (active)
same,AC50,SERPINA7 (gene 6906),0.423 µM (active)
CC(C)NCC(O)COc1ccc(CC(N)=O)cc1 (configuration not stated),outcome,[8],inactive
Nc1ccc(N)c2c1C(=O)c1ccccc1C2=O,outcome,IYD (gene 389434),inactive
same,outcome,[1],inactive
same,AC50,[2],7.65 µM (active)
same,AC50,SRD5A2 (gene 6716),2.08 µM (active)
CN(C)CCOC(C)(c1ccccc1)c1ccccn1 (configuration not stated),outcome,[9],inactive
same,outcome,[10],inactive
same,outcome,[11],inactive
same,outcome,[12],inactive
